# Screening data as filed in PubChem BioAssay.
# An excerpt weighted towards active compounds, which were near 11% of everything screened.
# USP17 block: blocks human USP17 ubiquitin-rhodamine cleavage. A8MUK1. purified USP17, Ub-rhodamine cleavage fluorescence, 3 h. inhibition, % at 50 µM. hit rate 6.5% among 47,000. AID 1645855
# Target sequence (A8MUK1 whole entry, looked up): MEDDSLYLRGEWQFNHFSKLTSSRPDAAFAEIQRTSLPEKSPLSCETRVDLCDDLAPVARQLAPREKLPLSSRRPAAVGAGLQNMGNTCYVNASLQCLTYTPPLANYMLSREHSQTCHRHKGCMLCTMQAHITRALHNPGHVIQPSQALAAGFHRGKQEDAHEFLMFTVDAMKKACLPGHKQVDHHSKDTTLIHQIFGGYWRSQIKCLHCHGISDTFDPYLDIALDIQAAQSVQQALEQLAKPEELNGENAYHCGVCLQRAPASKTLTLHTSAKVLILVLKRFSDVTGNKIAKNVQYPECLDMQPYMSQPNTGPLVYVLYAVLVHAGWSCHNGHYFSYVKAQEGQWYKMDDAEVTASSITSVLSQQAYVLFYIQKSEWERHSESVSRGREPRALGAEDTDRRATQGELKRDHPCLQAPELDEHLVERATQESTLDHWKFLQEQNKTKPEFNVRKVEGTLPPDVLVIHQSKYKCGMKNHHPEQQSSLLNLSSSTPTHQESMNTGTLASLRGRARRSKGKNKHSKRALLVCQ
# USP30 block: blocks human USP30 ubiquitin-rhodamine cleavage; Q70CQ3; purified USP30, Ub-rhodamine cleavage fluorescence; inhibition, % at 25 µM; hit rate 5.3% among 47,000; AID 1645860
# USP28 inh: inhibitors of human USP28 deubiquitinase | purified USP28, Ub-rhodamine cleavage fluorescence, 30 min | inhibition, % at 25 µM | hit rate 3% among 47,000
# * hit, by the source's call; i = inactive; · = no result given. Cut-off read from the data, not from the text of the source: active = inhibition above about 30%; inactive = the rest.
SMILES,USP17 block,USP30 block,USP28 inh
CSc1ncnc2c1sc1nc(C)c3c(c12)CC(C)(C)OC3,-2,-3,-3
O=C1CCSc2ccc(Cl)cc2N1Cc1cccc(F)c1,18,34*,37*
Cc1cc(NC(=O)CSc2nc3c(cnn3-c3ccc(F)cc3)c(=O)[nH]2)no1,2,21,-1
COc1ccc(/C=C/C(=O)Nc2ccc3nc(N4CCN(c5ncccn5)CC4)cc(C)c3c2)cc1,43*,-11,0
O=C(Nc1ccc(Cl)cc1)C1CCCN(c2cnccn2)C1 (centres undefined),33*,27,9
COc1cc(C(=O)NCCc2nc3ccccc3n2Cc2ccccc2F)cc(OC)c1OC,0,9,7
COc1ccc(-c2noc(CC(=O)Nc3ccccc3OC)n2)cc1,0,17,6
Cc1ccccc1Cn1nnc2c(=O)n(Cc3nc(-c4ccccc4)no3)cnc21,-4,-32,-4
COc1ccc(NS(=O)(=O)c2cc(-c3cnc(C4CC4)o3)ccc2C)cc1OC,-6,-23,-7
Cn1nccc1C(=O)N[C@@H]1CC[C@@H](Oc2cccnc2)[C@H](O)[C@H]1N1CCCCC1,-9,-45,-19
Cc1ccc(CNC(=O)N2CC(c3nc(C)no3)C3(CCOCC3)C2)cc1 (centres undefined),10,20,8
O=C(c1cnn2cccnc12)N1CCC(c2ccn3nccc3n2)CC1,18,33*,15
COCCCNC(=O)c1ccc(Cn2c(=O)c3ccccc3n(CC(=O)N3CCN(c4ccccc4)CC3)c2=O)cc1,-3,-21,-12
O=C(COC(=O)C(Cc1c[nH]c2ccccc12)NC(=O)c1ccc(F)cc1)NCc1ccc(F)cc1 (centres undefined),9,-3,-4
CCOC(=O)c1ccc(OCC2c3cc(OC)c(OC)cc3CCN2C(=O)C(C)Oc2ccccc2)cc1 (centres undefined),32*,-29,0
COc1ccc(-c2ccc(CCC(=O)Nc3cccc4ccccc34)o2)cc1,·,7,-2
Nc1c(-c2ccccn2)nsc1C(=O)N1CCN(c2ccccc2)CC1,2,8,6
COC(=O)c1c(OC)cc2c(c1C)Oc1c(Cl)c(O)c(Cl)c(C)c1C(=O)O2,16,30*,21
CC1(C)Oc2ccccc2[C@H]2OCC3(CCN(C(=O)CCCn4cccn4)CC3)C[C@@H]21,-1,-5,-7
Cc1[nH]ncc1C(=O)N1CCCC(c2cccc(-n3ccnc3C)n2)C1 (centres undefined),40*,9,4
CC1CCC(NC(=O)c2ccccc2N2C(=O)N3CCc4c([nH]c5ccccc45)[C@@]3(C)C2=O)CC1 (some centres undefined),5,-9,-2
COc1cc(OC)c2c(=O)cc(-c3ccccc3)oc2c1OC,1,37*,4
Cc1ccccc1Cn1c(=O)n(CCC(=O)NCc2ccco2)c(=O)c2ccccc21,-2,-5,6
COc1ccc(-c2nnn(CC(=O)N(c3ccc(C4CCCCC4)cc3)C(C(=O)NC(C)(C)C)c3ccc(F)cc3)n2)cc1OC (centres undefined),-14,-4,5
O=C(Cn1c(N2CCC(Cc3ccccc3)CC2)nc2ccccc21)c1ccccc1,20,42*,9
SMILES,USP17 block,USP30 block,USP28 inh
Cc1cc(C2CCCN2S(=O)(=O)c2ccc(F)c(Cl)c2)on1 (centres undefined),-3,-1,2
Cc1ccccc1NC(=O)C(=O)NC1CC(C)(C)NC(C)(C)C1,-3,-18,-3
COc1ccc(C)cc1S(=O)(=O)NCC12CC3CC(CC(C3)C1)C2,10,25,21
CC(c1nc2ccccc2c(=O)[nH]1)N1CCN(Cc2cccc(Cl)c2)CC1 (centres undefined),-9,-21,0
COc1ccc(C(CNC(=O)Cn2c(=O)cnc3ccccc32)N2CCCC2)cc1 (centres undefined),4,-1,0
CCCCc1nc2sc3c(NCCN4CCOCC4)ncnc3c2c2c1CCC2,-14,-31,83*
Cc1cc(C)n2nc(CN(C(=O)COc3ccccc3)c3ccccc3)nc2n1,-9,·,·
O=C(Cn1c(=O)n(Cc2ccc(F)cc2)c(=O)c2ncccc21)NCc1ccc(F)cc1,·,-56,-8
O=C(C1CC1)N1CCc2cc(S(=O)(=O)NCC3COc4ccccc4O3)ccc21 (centres undefined),-6,-6,-3
O=S(=O)(CCN1CCOCC1)c1ccc(F)cc1,4,7,-3
Cn1c(=O)n(CC(=O)OCc2ccccc2)c(=O)c2c1nc1oc(C(C)(C)C)cn12,-7,-24,-12
COc1ccc(CNc2ccc(-c3ccccc3)nn2)cc1,37*,18,11
Cc1c(C(=O)O)oc2c1/C(=N\O)CCC2,-14,-3,-3
Cc1[nH]c(C(=O)NCc2ccc(F)cc2)c(C)c1S(=O)(=O)N1CCCC1,0,-25,-2
COc1cccc(CN2CCC(C(=O)NCc3ccccc3Cl)CC2)c1OC,-2,-1,3
COC(=O)c1ccc(C2CC(=O)Nc3cc4c(cc32)OCCO4)cc1 (centres undefined),2,·,·
Cn1c2ccccc2c(=O)c2c(=O)n(Cc3ccccc3)c(C3CCCCC3)nc21,15,42*,9
COc1cccc(CNC(=O)c2nc3c(o2)CN(CC2CC2)C3)c1,-9,-38,-13
Cn1cc(-c2cnc(N3CCOCC3)nc2)cc1C(=O)N1CCCC1,2,1,-21
COc1cccc(-c2cc(C(=O)Nc3cccc(C)c3)[nH]n2)c1,3,-19,-15
Cc1ccc(CNC(=O)CCc2csc(NC(=O)c3ccc(=O)[nH]c3)n2)cc1,-11,33*,23
Cc1ccccc1-c1nnc(-c2ccc(C(=O)N(C)Cc3cccc(F)c3)cc2)o1,23,40*,20
CCN1C(=O)CCCC12CCCN(C(=O)c1cc(C)cc(C)c1)C2 (centres undefined),4,12,5
COc1cc(Cl)c(C)cc1NC(=O)c1nc(-c2ccncc2)no1,40*,34*,14
CC(=O)c1cccc(NC(=O)c2cc(-c3cccnc3)n[nH]2)c1,78*,86*,91*
SMILES,USP17 block,USP30 block,USP28 inh
O=C(NC1(O)C(=O)c2ccccc2C1=O)c1cccc2c1-c1ccccc1C2=O,91*,45*,15
CN(C)c1ccc(C(=O)Nc2ccc(S(=O)(=O)N3CCCC3)cc2)cc1,-8,-28,42*
Cc1cccc(-n2nnc3c(=O)n(CC(=O)Nc4ccc5c(c4)OCCO5)cnc32)c1,0,-9,0
O=C(c1cc(-c2ccncc2)n[nH]1)N1CCN(c2ccccc2F)CC1,-11,0,-3
Cc1ccccc1CNC(=O)CCc1ccc2nc(NC(=O)C(C)C)sc2c1,21,8,-4
O=c1[nH]c2ccccc2cc1CN(Cc1ccco1)S(=O)(=O)c1ccc(F)cc1,36*,51*,34*
Cc1ccc(Cn2cnc3c(nnn3-c3cccc(F)c3)c2=O)cc1,47*,18,9
COc1ccccc1NC(=O)NC1CCN(c2ccccc2)C1=O (centres undefined),12,-7,-10
O=S(=O)(c1ccc(-c2noc(COc3ccccc3)n2)cc1)N1CCOCC1,14,-8,-19
CCNC(=O)N1C[C@H](Oc2ccccn2)[C@H]2C[C@@H]1CC[C@H]2OC,·,0,-11
Cc1ccc(-c2nnc(NC(=O)c3c(F)cccc3F)s2)cc1,3,12,3
Cn1c(=O)c2c(ncn2CCOc2ccc(F)cc2)n(C)c1=O,16,30,33*
Cc1ccc(-n2ncc3c2ncn2nc(C(C)(C)C)nc32)cc1C,0,-12,-5
COc1ccc(O)c(C(=O)OCc2cc(=O)oc3ccc4ccccc4c23)c1,51*,-192,-13
CC1=C(c2ccc(C)cc2)S(=O)(=O)N=C1N1CCN(c2cc(C)ccc2C)CC1,6,13,3
